From PMC12136788
Whole data set: some 5,800 sequences, median “enrichment r” near 0.68, cut for the highest 2% near 11. Many of the other results were omitted from the sample, so the highest values are more common in it than they were.

T1: UNK ZnF1-6 (called full-length) (human, UniProt Q9C0B0 30-357)
T1 sequence: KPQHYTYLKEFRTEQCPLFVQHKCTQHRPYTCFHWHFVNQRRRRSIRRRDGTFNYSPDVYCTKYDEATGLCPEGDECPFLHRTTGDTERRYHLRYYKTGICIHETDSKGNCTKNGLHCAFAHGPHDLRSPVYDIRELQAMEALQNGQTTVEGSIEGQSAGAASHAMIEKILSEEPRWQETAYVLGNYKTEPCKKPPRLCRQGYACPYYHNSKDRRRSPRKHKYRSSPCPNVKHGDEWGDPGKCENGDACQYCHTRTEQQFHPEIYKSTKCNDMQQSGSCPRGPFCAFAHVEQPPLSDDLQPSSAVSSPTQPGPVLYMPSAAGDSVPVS

B1: chr2:73730642:73730743:-|CDS|ENSG00000144034|unk|FALSE|unique (ssRNA)
RNA: GGGAGUUCUACAGUCCGACGAUCUUCAGACGUAGGAAACAAUGGUUAAUGAUCUUGUGUUUUUUUUUUCAUUUUUUUUCUCUUAGAUUUCAGAGGCUUUGAAAAAAUUUGGUAUCUCAGCAAAUGACACUUCAAUUCUAAUUGCAACAGAGGAUUGAGCAUCA
B2: chr1:17407970:17408071:-|3pUTR|ENSG00000179051|msi1|FALSE|unique (ssRNA)
RNA: GGGAGUUCUACAGUCCGACGAUCGGGUACCGUUCUGCUGACCCAGCUCCCUUUAGUCACGUUUGCUUGGCUCUGGUACCAAAUAGUUGGGAUUACCGAAGAGUCCCCUUCCUUGCGUGUCAGCACGGAUGCUGUGACUGCCACCAACAGAGGAUUGAGCAUCA
B3: chr10:62095068:62095169:+|3pUTR|ENSG00000150347|msi1|total|mutant (ssRNA)
RNA: GGGAGUUCUACAGUCCGACGAUCCCAUUUGCUUCAAUUAAUUAUUUACCUUCCUGUGGAAUAAUAUAUAUAUAUAUAUUUAACCGAACCACCGACCGACCCGCCGAAUUCCGAUUAUAAAUGUGUGAGUGCAGAUUAUCCUGCCAACAGAGGAUUGAGCAUCA
B4: chr4:138167974:138168075:-|3pUTR|ENSG00000151012|msi1|FALSE|unique (ssRNA)
RNA: GGGAGUUCUACAGUCCGACGAUCCACAAAAUCUGCAUUGUCCAUGUGAGUAAAGUAAAAUAAUUCCUGUUAUUUUUUUCUGUUAGAAAUAAGUAUGGAGGAUAUGUUUUUAAAAAUUUAUGAGUUAAUUGAAAUAUCCAUAUACAACAGAGGAUUGAGCAUCA
B5: chr6:142752714:142752806:-|3pUTR|ENSG00000010818|msi1_unk|total|mutant (ssRNA)
RNA: GGGAGUUCUACAGUCCGACGAUCUUUUCUUUACUUUGCUUAUAUUCUUAUAAGCAUUUUUCCGCAGUAAUUUGUACAUAUUUCCGAAUUUGUGUAUCUGCUUUGUAAUAAAUGUAAUUUCUUUCCUUUUUUGGACACUUGGAUCAACAGAGGAUUGAGCAUCA
B6: chr21:34788506:34788607:-|3pUTR|ENSG00000159216|msi1|FALSE|unique (ssRNA)
RNA: GGGAGUUCUACAGUCCGACGAUCUUGUUAAUGCCUAUAACUUUUUUUCAAUUUUUUUGUGUGUGUUUCUAAGGACUUUUUCUUAGGUUUGCUAAAUACUGUAGGGAAAAAAAUGCUUCUUUCUACUUUGUUUAUUUUAGACUUCAACAGAGGAUUGAGCAUCA
B7: chr6:133987709:133987810:+|3pUTR|ENSG00000028839|unk|FALSE|unique (ssRNA)
RNA: GGGAGUUCUACAGUCCGACGAUCAAUAACAAAUAGGAAUUUUUUUUCUUGCAGAUUAGAAAUAAAAACGUGUAUAUAAACUCUAGGGAACCAGACUAGAAGUUUAUAGAUAAAGGAUAAUGUUUUAUGUUGCUAAUUUAAUAUCAACAGAGGAUUGAGCAUCA
B8: chr14:53043751:53043854:-|3pUTR|ENSG00000100523|unk|FALSE|unique (ssRNA)
RNA: GGGAGUUCUACAGUCCGACGAUCACUUAGAUUAAAUCUUGCUUUAUUUUUACUUUAAAAUUAGUCUUGCUAAGGCCUUAUGUUAGUUCAUACUUUCUUUUCAACAGUAAUCUUGUUUAUAAUCCAGUGUUUCUGUGUUUUAGGCAACAGAGGAUUGAGCAUCA
B9: chr10:62095068:62095169:+|3pUTR|ENSG00000150347|msi1|FALSE|unique (ssRNA)
RNA: GGGAGUUCUACAGUCCGACGAUCCCAUUUGCUUCAAUUAAUUAUUUACCUUCCUGUGGAAUAAUAUAUAUAUAUAUAUUUAAUAGAACCAUAGAUAGACUAGUAGAAUUUAGAUUAUAAAUGUGUGAGUGCAGAUUAUCCUGCCAACAGAGGAUUGAGCAUCA
B10: chr5:72209348:72209524:+|3pUTR|ENSG00000131711|msi1_unk|FALSE|overlapping (ssRNA)
RNA: GGGAGUUCUACAGUCCGACGAUCUUAUGUCUUAUAAUCCUGCAUCACUUCUAUCCUAUCCAGUCAUAUCUAAUGUAGAAAAUUAGUUUCCAGUGAAAGUAAUAUGUAGUGCUUUUAUGAUAUUUGUGUGCAAUAUCCCCUCUUCAACAGAGGAUUGAGCAUCA
B11: chr10:95311796:95311897:-|3pUTR|ENSG00000095637|unk|FALSE|unique (ssRNA)
RNA: GGGAGUUCUACAGUCCGACGAUCCAGACAUAGAUUUUUCUGUUCAUUUAUUUUUCUUCAUUGCAGUGGAUUGAUUUGAUAAAUAGAUGUGUUGAAUUACUACAUUUGCUGUACAUAUUAUUUAAUAAACUUUAUUCAGAAUUGCAACAGAGGAUUGAGCAUCA
B12: chr9:72354534:72354635:-|3pUTR|ENSG00000107372|msi1|FALSE|unique (ssRNA)
RNA: GGGAGUUCUACAGUCCGACGAUCGUCCUAGUUUUUACUUUUAUUCUUAAAGCAUUCAGUUUUGCUUUCAAUUUUAUGUACCUUAGUUCUGAGUUAGACCUGCAGAUGUGUACAGAUAGUUCAUAUUUAUGUAUUGCACAUAAUCAACAGAGGAUUGAGCAUCA
B13: chr15:34978960:34979061:-|3pUTR|ENSG00000198146|msi1|FALSE|unique (ssRNA)
RNA: GGGAGUUCUACAGUCCGACGAUCGCCCUCUGUAUCCAUGUACUCUGCAUCUGUGGAUUAAACCAAUUGCAGAUCAAAAAUAUUAGAAAAAAUAAAAAUAAUACAAAUAAAAAUACAGUAUAACAGUUAUUUAAAUAGCAUUUACAACAGAGGAUUGAGCAUCA
B14: chr10:110135209:110135310:+|3pUTR|ENSG00000148700|msi1|FALSE|bound_elsewhere (ssRNA)
RNA: GGGAGUUCUACAGUCCGACGAUCCUCUCUAUUGGAAGAUUUUUUUAAUGUUCUACAUCAUUUAUGUUGUAUUACAAUGUAUGUAGAAAUAGUAACCUGUGAACUAUGCUUUUCCAUAACUUUUUAAAAAUAUAUAUAUCUAAACAACAGAGGAUUGAGCAUCA

What follows are binders tested against T1, UNK ZnF1-6 (called full-length) (assay: nsRBNS (natural sequence RNA bind-n-seq); RBNS binding buffer (assumed for nsRBNS): 25 mM Tris pH 7.5, 150 mM KCl, 3 mM MgCl2, 0.01% Triton X-100, 500 ug/ml BSA, 20 U/ml SUPERase-In, 4 C; UNK is unkempt and MSI1 is Musashi-1; names of the RNAs are library labels; protein concentration not given here; high values mean tight binding).

**Q.** B1 was tested. Which binding signal did it give?
**A.** 1.44 enrichment R

**Q.** With B2 as the binder, how does the binding signal read?
**A.** 2 enrichment R

**Q.** With B3 as the binder, how does the binding signal read?
**A.** 2.12 enrichment R

**Q.** How did the binding signal turn out when B4 was run?
**A.** 1.08 enrichment R

**Q.** For B5, which binding signal is on record?
**A.** 0.576 enrichment R

**Q.** For B6, which binding signal is on record?
**A.** 2.15 enrichment R

**Q.** With B7 as the binder, how does the binding signal read?
**A.** 2.44 enrichment R

**Q.** With B8 as the binder, how does the binding signal read?
**A.** 15 enrichment R

**Q.** For B9, which binding signal is on record?
**A.** 15.6 enrichment R

**Q.** For B10, which binding signal is on record?
**A.** 1.93 enrichment R

**Q.** For B11, which binding signal is on record?
**A.** 2.42 enrichment R

**Q.** For B12, which binding signal is on record?
**A.** 37.4 enrichment R

**Q.** For B13, which binding signal is on record?
**A.** 22.2 enrichment R

**Q.** How did the binding signal turn out when B14 was run?
**A.** 7.46 enrichment R
